From PubChem BioAssay (NCATS) come the findings set out here.

A number with no mark means an inactive call. Records with an inconclusive call do not appear. The source made the active and inactive calls. Unless noted, calls come from the whole dose curve; as a rule, active = well fitted curve in either direction with a large enough effect (not every such curve was filed as active); inconclusive = small, poorly fitted or top-dose-only effect, or another doubt; inactive = flat fitted curve, though single readings scatter.

The target in test [1] is Lysosomal acid glucosylceramidase (Homo sapiens) (UniProt P04062). In words: Glucocerebrosidase-p2 (AID 348; in the data active = potency below about 10 µM; note: potency is the fitted concentration of half-maximal effect). The note with it: purified GBA, blue fluorogenic substrate, 40 min. In a few lines: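 Normal human glucocerebrosidase (0.2 nM) with blue fluorogenic substrate (80 uM final) in citrate/phosphate pH 5.9 with 10mM sodium taurocholate, 0.01% tween-20; 40 min RT, NaOH/glycine stop; fluorescence Ex 365/Em 440; AC50 from a titration from 0.6 nM upwards.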

For test [2], the target named is Cytochrome P450 1A2 (Homo sapiens) (UniProt P05177). In words: p450-cyp1a2 (AID 410; calls by dose curve; note: potency is the fitted concentration of half-maximal effect;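 for activity change, negative = inhibition: -100% = full effect of reference inhibitor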). The note with it: recombinant CYP1A2, luciferin-ME demethylation, luminescence; series mostly up to 57 µM. The essentials:
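Luminescent demethylation readout: Luciferin-ME (100uM, equal to Km) turned over by 20nM CYP1A2 for 60 min at room temperature after NADPH regeneration addition, following 10 min compound preincubation. Normalization used 57 uM furafylline as full inhibition.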

A short description of test [3]: NFAT Signaling Pathway (AID 444).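 Note: carbachol stimulus at about its EC50 of 1 µM final; % is set by controls: 0 for no effect and ±100 for the full control effect.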 Particulars: Jurkat NFAT-bla M1, carbachol, beta-lactamase ratio, 5 h; at 7.69 µM (top of the series) unless noted. The essentials: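 Read-out: CCF4 FRET ratio (460 nm/530 nm) after 1 h RT dye loading, used for %activity and AC50 from titration series. Cells: Jurkat NFAT-β-lactamase/M1 line, treated with compound plus 1 uM carbachol for 5 h, 37 °C.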

Test [4] is described as follows: Stat Signaling Pathway (AID 446).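 Note: ME-180 cervical cancer cells given 40 pM IL-6 alongside compound; SIE-controlled beta-lactamase reporter measured as 460/530 nm FRET emission ratio; % is set by controls: 0 for no effect and ±100 for the full control effect.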 Particulars: ME-180 SIE beta-lactamase reporter, IL-6 stimulated, 5 h; at 7.69 µM (top of the series) unless noted. In a few lines:
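Compound effects on IL-6-induced STAT reporter activity were measured in ME-180 cells. After overnight culture, cells were co-treated with 40 pM IL-6 for 5 hrs before beta-lactamase substrate loading at room temperature.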

In test [5] the target is Glucocorticoid receptor (Homo sapiens) (UniProt P04150). In words: GR-EFC Redistribution (AID 451; calls by dose curve; note: potency is the fitted concentration of half-maximal effect). The note with it: CHO-K1 GR-EFC translocation, beta-gal luminescence, 2 h. In a few lines:
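Translocation of GR-ED fusion to nuclear EA restores b-gal, read by luminescence after 1 h room-temperature detection. Engineered CHO-K1 biosensor cells, 1,000/well, exposed 2 h at 37 C to titrations up to 46 uM final.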

The target in test [6] is Mitogen-activated protein kinase 10 (Mus musculus) (UniProt Q61831). In words: JNK3 AlphaScreen Assay (AID 530).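 Note: kinase came from lysate of stimulated human HepG2 cells; signal reports phosphorylation of biotinylated GST-cJun 1-79 at Ser73 with 10 µM ATP; % is set by controls: 0 for no effect and ±100 for the full control effect.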 The note with it: JNK3 lysate, c-Jun phosphorylation; series mostly up to 57.1 µM. In a few lines:
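qHTS titrations with 15 min compound pre-incubation before adding ATP (10 uM final). Read-out: AlphaScreen of Ser73-phosphorylated biotin-GST-cJun using HepG2 lysate JNK3 activated by IL-1β and TNFα.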
For orientation: Alpha assays give light when donor and acceptor beads are brought close together.

Test [7] has as its target 3',5'-cyclic-AMP phosphodiesterase 4B (Homo sapiens) (UniProt Q07343). Briefly: qHTS Assay for Inhibitors of PDE-IV (AID 607; active = well fitted activation curve with a large enough effect in the main read-out, with a control signal flat, not every such curve was filed as active; note: % of control where 0% means no effect). The note with it: HEK293 ACTOne CNG channel cells, membrane potential fluorescence; series mostly up to 22.9 µM. In a few lines: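 ACTOne HEK293 cells carry a modified cAMP-gated CNG channel and express endogenous PDE4; plated 1000 cells/well, compounds up to 22.9 uM final. Membrane-potential dye fluorescence (ex 535/em 590) was read; parental cells received 10 uM forskolin + 100 uM RO 20-1724.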
On the technique in general: qHTS replaces the single test concentration by a dilution series.

Test [8] deals with Cytochrome P450 3A4 (Homo sapiens) (UniProt P08684). Briefly: qHTS Assay for Activators of Cytochrome P450 3A4 (AID 885; active = well fitted curve in the direction sought with a large enough effect; an effect the other way counts as inactive or inconclusive; note: nearly all actives have a fitted effect of over 65% in size; note: potency is the fitted concentration of half-maximal effect). The note with it: recombinant CYP3A4, Luciferin-PPXE luminescence, 60 min; series mostly up to 57.1 µM. In a few lines: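 CYP3A4 activity: Luciferin-PPXE O-dealkylation, 25uM substrate, 200mM KPO4, RT throughout. Read-out is luciferase luminescence; higher values reflect activation.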

The nature of test [9]: Primary qHTS for small molecule stabilizers of the endoplasmic reticulum resident proteome: Secreted ER Calcium Modulated Protein (SERCaMP) assay (AID 1508630; active = well fitted curve in the direction sought with a large enough effect; an effect the other way counts as inactive or inconclusive; note: % is set by controls: 0 for no effect and ±100 for the full control effect). Particulars: SH-SY5Y GLuc-SERCaMP (Gaussia luciferase released on ER calcium loss) secretion, thapsigargin, luminescence; series mostly up to 38.4 µM. In a few lines: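 The SH-SY5Y reporter protocol was run at 3 concentrations up to 38.3 uM (primary) or 11 concentrations (follow-up): 16 h compound, 100 nM thapsigargin for 4 h, then extracellular luciferase luminescence.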

Test [10] in a line: AP1 Signaling Pathway (AID 357). Note: % is set by controls: 0 for no effect and ±100 for the full control effect. Particulars: ME-180 AP-1-bla reporter, EGF-induced, beta-lactamase ratio, 5 h; at 7.69 µM (top of the series) unless noted. In a few lines: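 Cells are seeded overnight, exposed to compound titrations and an EC50 level of EGF for 5 hours at 37 °C, then loaded with CCF4 dye for 2.5 hours. Beta-lactamase activity under the AP-1 element is read as a blue/green ratio.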

The nature of test [11]: qHTS Assay for Identification of Small Molecule Agonists for Hypoxia Response Element Signaling Pathway (AID 914; active = well fitted activation curve with a large enough effect in the signal ratio, with a control signal flat, not every such curve was filed as active; the % refers to the signal ratio; note: potency is the fitted concentration of half-maximal effect; for activation: % of control where 0% means no effect). Particulars: ME-180 (cervical carcinoma) HRE-bla reporter, beta-lactamase ratio, CoCl2, 17 h; activation: hits give high values. The essentials:
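AC50 values come from titration-series %Activity, taken as the 460/530nm ratio of CCF4 fluorescence (excitation 405nm). CellSensor HRE-bla ME-180 cells were treated 17 hours at 37 C with compound plus an EC50 level of CoCl2.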

In test [12] the target is Cytochrome P450 3A4 (Homo sapiens) (UniProt P08684). Briefly: qHTS Assay for Inhibitors and Substrates of Cytochrome P450 3A4 (AID 884; active = well fitted curve in the direction sought with a large enough effect; an effect the other way counts as inactive or inconclusive; note: % is set by controls: 0 for no effect and ±100 for the full control effect; nearly all actives have a fitted effect of over 50% in size). Particulars: recombinant CYP3A4, Luciferin-PPXE luminescence; series mostly up to 57.1 µM. In a few lines: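 Luminescent readout of luciferin produced by CYP3A4 (20 nM) dealkylation of Luciferin-PPXE, 25 uM (its KM). NADPH-driven reaction ran 60 min at RT after 10 min compound preincubation; data scaled to 57 uM ketoconazole as 100% inhibition.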

Test [13] deals with Glucocorticoid receptor (Homo sapiens) (UniProt P04150). Briefly: GR-GFP Redistribution (AID 450;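 active = compounds whose dose series gives a full or clear partial fitted curve of increased nuclear translocation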; note: potency is the fitted concentration of half-maximal effect). Particulars: U2OS GR-GFP nuclear translocation, laser cytometry, 2 h.
Sequence of Glucocorticoid receptor (Homo sapiens) (P04150 whole entry, looked up, the tested form may be a part): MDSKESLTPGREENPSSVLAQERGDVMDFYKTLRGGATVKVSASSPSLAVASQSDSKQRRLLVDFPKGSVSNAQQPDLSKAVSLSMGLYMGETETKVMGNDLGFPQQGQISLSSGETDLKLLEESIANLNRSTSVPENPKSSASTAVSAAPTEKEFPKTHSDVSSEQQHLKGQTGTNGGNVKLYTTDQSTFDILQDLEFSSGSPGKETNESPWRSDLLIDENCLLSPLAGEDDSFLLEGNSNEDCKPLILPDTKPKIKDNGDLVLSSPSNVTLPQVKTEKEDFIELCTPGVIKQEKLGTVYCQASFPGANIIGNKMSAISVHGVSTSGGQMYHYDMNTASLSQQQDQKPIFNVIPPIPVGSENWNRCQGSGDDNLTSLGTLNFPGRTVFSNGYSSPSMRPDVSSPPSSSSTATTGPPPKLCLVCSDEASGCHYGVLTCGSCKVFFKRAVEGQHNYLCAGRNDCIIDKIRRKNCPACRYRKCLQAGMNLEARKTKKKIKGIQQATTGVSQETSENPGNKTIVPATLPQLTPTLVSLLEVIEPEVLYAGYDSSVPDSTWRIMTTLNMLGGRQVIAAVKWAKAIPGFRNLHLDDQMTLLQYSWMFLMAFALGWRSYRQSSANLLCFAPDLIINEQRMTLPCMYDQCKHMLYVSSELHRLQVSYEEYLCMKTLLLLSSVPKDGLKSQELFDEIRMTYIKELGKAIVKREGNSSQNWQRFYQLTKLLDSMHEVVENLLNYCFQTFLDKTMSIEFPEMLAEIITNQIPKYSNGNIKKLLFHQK

Sequence of Lysosomal acid glucosylceramidase (Homo sapiens) (P04062 whole entry, looked up): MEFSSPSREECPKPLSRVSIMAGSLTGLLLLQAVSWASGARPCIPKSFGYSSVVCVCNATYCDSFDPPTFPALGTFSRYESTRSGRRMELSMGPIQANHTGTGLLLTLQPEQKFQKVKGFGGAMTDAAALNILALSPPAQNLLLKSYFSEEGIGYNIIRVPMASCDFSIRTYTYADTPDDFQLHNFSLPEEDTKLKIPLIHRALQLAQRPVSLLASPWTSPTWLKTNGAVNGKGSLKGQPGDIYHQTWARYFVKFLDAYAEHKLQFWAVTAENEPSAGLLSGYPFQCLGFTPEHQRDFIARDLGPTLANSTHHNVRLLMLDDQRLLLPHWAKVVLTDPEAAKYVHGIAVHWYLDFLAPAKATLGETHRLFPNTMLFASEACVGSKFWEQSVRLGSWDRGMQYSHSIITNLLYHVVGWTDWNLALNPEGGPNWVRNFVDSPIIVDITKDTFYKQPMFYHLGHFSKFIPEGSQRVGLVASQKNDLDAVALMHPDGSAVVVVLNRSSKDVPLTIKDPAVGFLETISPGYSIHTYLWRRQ
Sequence of Cytochrome P450 3A4 (Homo sapiens) (P08684 whole entry, looked up): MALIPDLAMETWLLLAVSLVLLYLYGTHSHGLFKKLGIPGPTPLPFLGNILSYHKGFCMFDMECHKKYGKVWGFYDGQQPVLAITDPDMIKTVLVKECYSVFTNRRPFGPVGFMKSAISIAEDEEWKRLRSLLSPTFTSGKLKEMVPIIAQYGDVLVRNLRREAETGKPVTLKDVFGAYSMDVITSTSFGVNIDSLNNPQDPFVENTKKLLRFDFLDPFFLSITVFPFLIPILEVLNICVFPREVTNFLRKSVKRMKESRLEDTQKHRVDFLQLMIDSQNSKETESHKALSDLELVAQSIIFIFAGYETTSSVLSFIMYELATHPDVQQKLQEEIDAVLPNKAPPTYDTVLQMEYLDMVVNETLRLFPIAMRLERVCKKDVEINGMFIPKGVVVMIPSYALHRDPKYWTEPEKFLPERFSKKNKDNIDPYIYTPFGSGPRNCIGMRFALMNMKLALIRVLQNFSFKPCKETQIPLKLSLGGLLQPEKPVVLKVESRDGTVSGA
Sequence of 3',5'-cyclic-AMP phosphodiesterase 4B (Homo sapiens) (Q07343 whole entry, looked up): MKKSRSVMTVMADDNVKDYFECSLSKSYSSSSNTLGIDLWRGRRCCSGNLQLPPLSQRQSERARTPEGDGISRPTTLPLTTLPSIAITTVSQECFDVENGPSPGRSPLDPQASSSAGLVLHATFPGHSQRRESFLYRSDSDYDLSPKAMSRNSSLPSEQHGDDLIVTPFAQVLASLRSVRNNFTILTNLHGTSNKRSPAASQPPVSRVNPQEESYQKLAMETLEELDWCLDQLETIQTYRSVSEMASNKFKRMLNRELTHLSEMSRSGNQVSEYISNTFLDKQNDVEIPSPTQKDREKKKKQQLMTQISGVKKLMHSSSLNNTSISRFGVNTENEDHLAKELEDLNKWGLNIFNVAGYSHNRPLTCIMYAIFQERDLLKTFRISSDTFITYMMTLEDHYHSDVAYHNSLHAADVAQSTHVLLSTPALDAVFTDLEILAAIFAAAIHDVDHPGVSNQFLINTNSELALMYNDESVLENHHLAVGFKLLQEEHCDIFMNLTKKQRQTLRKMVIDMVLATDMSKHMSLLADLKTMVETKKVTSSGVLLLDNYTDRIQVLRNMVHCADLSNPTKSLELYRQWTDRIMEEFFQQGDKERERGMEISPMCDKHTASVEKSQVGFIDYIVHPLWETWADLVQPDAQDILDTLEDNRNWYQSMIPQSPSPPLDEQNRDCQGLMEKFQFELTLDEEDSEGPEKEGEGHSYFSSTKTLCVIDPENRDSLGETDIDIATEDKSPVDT
Sequence of Cytochrome P450 1A2 (Homo sapiens) (P05177 whole entry, looked up): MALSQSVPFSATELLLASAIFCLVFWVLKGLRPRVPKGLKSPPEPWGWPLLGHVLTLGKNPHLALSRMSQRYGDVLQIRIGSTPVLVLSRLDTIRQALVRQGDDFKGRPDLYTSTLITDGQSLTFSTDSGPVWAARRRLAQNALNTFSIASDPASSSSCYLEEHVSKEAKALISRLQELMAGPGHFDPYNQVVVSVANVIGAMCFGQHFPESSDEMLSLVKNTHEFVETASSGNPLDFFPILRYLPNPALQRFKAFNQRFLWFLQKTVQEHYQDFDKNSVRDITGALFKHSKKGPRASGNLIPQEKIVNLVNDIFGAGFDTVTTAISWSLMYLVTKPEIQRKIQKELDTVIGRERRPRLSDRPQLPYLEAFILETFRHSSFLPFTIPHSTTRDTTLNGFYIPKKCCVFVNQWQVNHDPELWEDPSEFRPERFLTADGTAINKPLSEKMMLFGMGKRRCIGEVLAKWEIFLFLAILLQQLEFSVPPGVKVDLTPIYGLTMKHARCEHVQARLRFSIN

On to `O=C(c1ccncc1)N1CCC2(CC1)CN(c1ccc(-c3ccccc3)cc1)C2`, for which the Potency in test [1] was greater than 11.4 µM; in test [5], greater than 46 µM. Moreover, the Potency result in test [2], in [6], in [7] and in test [8] was “inactive” in each case. Also, the activity change, negative = inhibition in [3] is 17.4%. The activity, negative = inhibition in test [4] is -19.8%. The outcome in test [9] was inactive.
As to `O=C(c1cnccn1)N1CCC2(CC1)CN(Cc1ccccc1)C2`, the Potency in test [1] is greater than 11.4 µM; in test [5] it was greater than 46 µM. The activity change, negative = inhibition in test [10] was -15.8%. In addition, the activity, negative = inhibition in test [4] is 2.48%. The Potency entry in [6] and in [7] was “inactive” in each case. Further, in [11], the activation was 6.71%. Further, in test [9], the outcome was inactive.
Turning to `O=C(c1cccc(F)c1)N1CCC2(CC1)CCN(c1ccccn1)CC2`, the Potency in test [1] was greater than 11.4 µM; in test [5] it was greater than 46 µM; in test [8], 3.16 µM (active). For the same compound, in test [10], the activity change, negative = inhibition is -6.05%. The activity, negative = inhibition in test [4] was -4.99%. The Potency entry in test [6], in test [7] and in test [12] was “inactive” in each case. Further, the result in [9] was inactive.
For the compound `O=c1c(-c2cccs2)nc2cnc(Oc3ccccc3)nc2n1-c1ccccc1`, the Potency in [1] was greater than 11.4 µM; in [13], greater than 9.22 µM; in [5], greater than 46 µM; in test [11], 2.51 µM (active). In addition, the activity change, negative = inhibition in [10] was 3.02%. The Potency entry in [6] is “inactive”. The outcome in test [9] was inactive.
As to `CCNc1ncc2nc(-c3ccccc3)c(=O)n(-c3ccc(OC)cc3)c2n1`, the Potency in [1] is greater than 11.4 µM; in test [13] it was greater than 9.22 µM; in test [5] it was greater than 46 µM; in test [11] it was 3.16 µM (active). Further, the activity change, negative = inhibition in test [10] is 27.6%. Further, the Potency entry in [6] was “inactive”. Besides, the result in [9] was inactive.
Regarding `Cn1c(=O)c(-c2ccc(Cl)cc2)nc2cnc(Oc3ccccc3)nc21`, the Potency was greater than 11.4 µM in test [1]; 0.2 µM (active) in test [2]; greater than 9.22 µM in test [13]; greater than 46 µM in test [5]; 20 µM (active) in test [8]. Also, the activity, negative = inhibition in [4] is 2.85%. The Potency result in [6], in test [7] and in [12] was “inactive” in each case. In addition, the outcome in test [9] was inactive.
As for `O=C(c1cnccn1)N1CCC2(CCCN(c3ccncc3)C2)CC1`, the figures for the Potency in test [1] and in [5] were greater than 11.4 µM and greater than 46 µM, respectively. The activity change, negative = inhibition in test [10] is -3.01%. For the same compound, the activity, negative = inhibition in test [4] was -6.12%. The Potency result in [6] and in [7] was “inactive” throughout. The outcome in [9] was inactive.
In the case of `CCNc1ncc2nc(-c3ccc(Cl)cc3)c(=O)n(C3CC3)c2n1`, the Potency in [1] is greater than 11.4 µM; in test [2], 0.501 µM (active); in test [13], greater than 9.22 µM; in test [5] it was greater than 46 µM; in [11], 0.398 µM (active). In addition, in test [3], the activity change, negative = inhibition is -4.85%. Besides, the Potency entry in test [6] and in test [7] was “inactive” each time. In addition, in [9], the result was inactive.
